“And” between values parts separate entries of the source, which are not always exact repeats. Equal entries are not always repeated. Screen size: about 5,500 compounds; about 2,000 (36%) were called active. Another 18% or so got no clear call; they are omitted. No stated cut-off is given here; in the data, active means normalized growth mostly below about 0.91 (no sharp cut-off); inconclusive means no clear call, values can overlap the other calls; inactive means mostly above about 0.92. Some of the results follow.
Assay: chemical genetic growth profiling, strain panel (AID 1159580);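 further: tested at 20 µM; growth read once vehicle control cultures reached saturation at 30 °C; 1 = growth at the plate median or of vehicle wells; lower values mean less growth of the strain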
Conditions: S. cerevisiae deletion strains, growth OD

Measured: normalized growth

CN1CCN(C2=Nc3cc(Cl)ccc3Nc3ccccc32)CC1
inactive: locus YAL013W, strain DEP1, active compounds read low 1.02 | locus YAL021C, strain ccr4, active compounds read low 0.991 | locus YAL026C, strain drs2, active compounds read low 0.953 | locus YAL030W, strain snc1, active compounds read low 1.01 | locus YAL040C, strain CLN3, active compounds read low 1.01 | locus YBL061C, strain skt5, active compounds read low 0.968 | locus YBR009C, strain hhf1, active compounds read low 1.01 | locus YBR021W, strain FUR4, active compounds read low 0.979 | locus YBR023C, strain chs3, active compounds read low 0.987 | locus YBR171W, strain sec66, active compounds read low 0.975 | locus YBR229C, strain ROT2, active compounds read low 1.01 | locus YBR231C, strain swc5, active compounds read low 0.988 | locus YBR279W, strain paf1, active compounds read low 0.983 | locus YCL011C, strain gbp2, active compounds read low 0.984 | locus YCL016C, strain dcc1, active compounds read low 0.954 | locus YCL029C, strain bik1, active compounds read low 1.01 | locus YCL061C, strain MRC1 (second series), active compounds read low 1 | locus YCL061C, strain MRC1, active compounds read low 0.984 | locus YCL069W, strain vba3, active compounds read low 0.981 | locus YCR088W, strain abp1, active compounds read low 0.985 | locus YDL005C, strain med2, active compounds read low 0.984 | locus YDL035C, strain GPR1, active compounds read low 1 | locus YDL040C, strain nat1, active compounds read low 1 | locus YDL074C, strain BRE1, active compounds read low 0.935 | locus YDL101C, strain DUN1, active compounds read low 0.996 | locus YDL134C, strain PPH21, active compounds read low 0.991 | locus YDL185W, strain tfp1, active compounds read low 1.01 | locus YDL192W, strain arf1, active compounds read low 1.02 | locus YDR001C, strain nth1, active compounds read low 0.989 | locus YDR069C, strain doa4, active compounds read low 0.968 | locus YDR101C, strain arx1, active compounds read low 1 | locus YDR150W, strain NUM1, active compounds read low 1.01 and 0.991 | locus YDR159W, strain sac3, active compounds read low 0.948 | locus YDR162C, strain NBP2, active compounds read low 0.97 | locus YDR195W, strain ref2 1.04 | locus YDR297W, strain sur2, active compounds read low 0.976 | locus YDR318W, strain mcm21, active compounds read low 1.02 | locus YDR334W, strain swr1, active compounds read low 0.98 | locus YDR335W, strain msn5, active compounds read low 0.977 | locus YDR363W, strain ESC2, active compounds read low 0.884 | locus YDR388W, active compounds read low 1.02 | locus YDR392W, strain spt3, active compounds read low 0.801 | locus YDR502C, strain sam2, active compounds read low 0.994 | locus YEL003W, strain gim4, active compounds read low 0.987 | locus YEL037C, strain rad23, active compounds read low 0.979 | locus YEL061C, strain CIN8 (second series), active compounds read low 0.977 | locus YEL061C, strain CIN8, active compounds read low 1.05 | locus YER002W, strain NOP16, active compounds read low 0.997 | locus YER015W, strain faa2, active compounds read low 0.991 | locus YER016W, strain bim1, active compounds read low 0.966 | locus YER110C, active compounds read low 1.03 | locus YER111C, strain swi4, active compounds read low 0.975 | locus YER155C, strain BEM2, active compounds read low 1.01 | locus YER167W, strain BCK2, active compounds read low 1 | locus YFR010W, strain ubp6, active compounds read low 1.02 | locus YGL078C, strain dbp3, active compounds read low 1.01 | locus YGL086W, strain mad1, active compounds read low 1.02 | locus YGL167C, strain pmr1, active compounds read low 0.989 | locus YGL173C, strain kem1, active compounds read low 0.98 | locus YGL227W, strain vid30, active compounds read low 0.969 | locus YGL240W, strain doc1, active compounds read low 1.03 | locus YGL248W, strain PDE1, active compounds read low 0.99 | locus YGL253W, strain hxk2, active compounds read low 0.982 | locus YGR078C, strain PAC10, active compounds read low 0.975 and 1.01 | locus YGR135W, strain pre9, active compounds read low 0.987 | locus YGR229C, strain SMI1, active compounds read low 0.948 | locus YGR252W, strain gcn5, active compounds read low 0.994 | locus YHR013C, strain ard1, active compounds read low 0.917 | locus YHR027C, strain rpn1, active compounds read low 0.985 | locus YHR030C, strain SLT2, active compounds read low 1.02 and 1.07 | locus YHR079C, strain IRE1 (second series), active compounds read low 1.03 | locus YHR079C, strain IRE1, active compounds read low 1.03 | locus YHR094C, strain hxt1, active compounds read low 1.02 | locus YHR129C, strain ARP1, active compounds read low 1.01 | locus YHR142W, strain chs7, active compounds read low 0.949 | locus YHR200W, strain rpn10, active compounds read low 1.01 | locus YIL066C, strain RNR3, active compounds read low 1.01 | locus YIL073C, strain SPO22, active compounds read low 1.1 | locus YIL125W, strain kgd1, active compounds read low 1.02 | locus YIR030C, strain dcg1, active compounds read low 1.02 | locus YJL092W, strain hpr5, active compounds read low 0.985 | locus YJL095W, strain BCK1 (second series), active compounds read low 0.991 | locus YJL095W, strain BCK1, active compounds read low 0.945 and 1.05 | locus YJL115W, strain asf1, active compounds read low 0.969 | locus YJL129C, strain trk1, active compounds read low 0.969 | locus YJL134W, strain LCB3, active compounds read low 1.01 | locus YJL154C, strain vps35, active compounds read low 0.981 | locus YJL164C, strain tpk1, active compounds read low 0.999 | locus YJL166W, strain qcr8, active compounds read low 1 | locus YJL168C, strain set2, active compounds read low 1.03 | locus YJL187C, strain SWE1 (second series), active compounds read low 1 | locus YJR043C, strain POL32, active compounds read low 1.02
active: locus YDR137W, strain rgp1, active compounds read low 1.15 [resistant] | locus YER155C, strain BEM2 (second series), active compounds read low 0.802
